A selection: hits, their analogues and other compounds. The true share with any hit is near 10%.
NPR1 antag = human Npr1 receptor antagonism | P16066 | HEK293 hNpr1 GloSensor cGMP, ANP-stimulated luminescence | Potency, µM (doses to about 46.3 µM), for the others: at the top dose activity change, negative = inhibition, most hits filed as inhibitors | 1.6% of 76,000 active | AID 1347048; calls by dose curve; also: % is scaled to controls: 0 for no effect and ±100 for the full control effect; nearly all actives have a fitted effect of over 60% in size
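Compound pre-incubated 30 min at room temperature on GloSensor-loaded HEK293 cells stably carrying hNpr1 and the pGS-40F cGMP biosensor. Stimulation uses hNppA at 0.1 nM final; luminescence is taken at baseline and 20 min post-agonist.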
NIH3T3 tox = NIH 3T3 cell cytotoxicity. NIH 3T3 viability, CellTiter-Glo ATP luminescence, 48-72 h. Potency, µM (titrated, usually from 96.7 µM), without a hit: top-dose activity change, negative = cytotoxicity, hits mostly inhibitors. 4.3% of 94,000 active. AID 1345082; also: % is scaled to controls: 0 for no effect and ±100 for the full control effect; nearly all actives have a fitted effect of over 55% in size
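First NIH 3T3 cells are plated at 400 cells/well; next compound is pinned in; then plates incubate 48 or 72 hr at 37 °C; finally CellTiter-Glo is added and luminescence read after 10 min.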
HEK293 tox = HEK 293 cell cytotoxicity; HEK 293 viability, ATP luminescence (CellTiter-Glo), 48-72 h; AID 1345083; Potency, µM (top dose mostly 115 µM), inactives show at the top dose activity change, negative = cytotoxicity, most hits filed as inhibitors; 6.6% of 94,000 active; also: % is scaled to controls: 0 for no effect and ±100 for the full control effect; nearly all actives have a fitted effect of over 60% in size
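ATP-coupled CellTiter-Glo luminescence served as viability read-out, recorded 10 min after reagent addition at room temperature. HEK 293 cells, 250 cells/well, had been incubated with pintool-transferred compound for 48 or 72 hr at 37 degree Celsius.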
FLuc inh-1 = inhibitors of firefly (Photinus pyralis) luciferase. Potency, µM (series often up to 115 µM), most hits filed as inhibitors. 2.5% of 76,000 active. P08659. purified P. pyralis luciferase, luminescence, biochemical. AID 1347043; also: % is scaled to controls: 0 for no effect and ±100 for the full control effect; nearly all actives have a fitted effect of over 65% in size
Target sequence (P08659 whole entry, looked up): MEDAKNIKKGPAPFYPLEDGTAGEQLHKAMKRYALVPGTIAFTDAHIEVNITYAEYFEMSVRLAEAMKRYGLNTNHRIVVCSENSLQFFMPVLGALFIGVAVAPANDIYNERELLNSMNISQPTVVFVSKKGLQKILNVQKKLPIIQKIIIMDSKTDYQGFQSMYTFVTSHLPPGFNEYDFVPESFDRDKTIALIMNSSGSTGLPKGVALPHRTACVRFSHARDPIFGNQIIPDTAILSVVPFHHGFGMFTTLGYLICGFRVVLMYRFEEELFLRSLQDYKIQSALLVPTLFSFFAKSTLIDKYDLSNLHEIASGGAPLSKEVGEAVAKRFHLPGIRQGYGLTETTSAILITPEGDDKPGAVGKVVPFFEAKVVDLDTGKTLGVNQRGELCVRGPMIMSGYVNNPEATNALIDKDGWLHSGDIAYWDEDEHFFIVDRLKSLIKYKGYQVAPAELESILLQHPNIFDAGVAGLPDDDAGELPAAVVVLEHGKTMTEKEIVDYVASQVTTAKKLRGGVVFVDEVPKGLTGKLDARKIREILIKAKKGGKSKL
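Cell-free enzyme assay, 10nM P. pyralis luciferase, luciferin and ATP each at 10uM. Inhibition profiled over a 6-point titration, read as luminescence.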
GPT2 inhibitor = inhibitors of human GPT2 alanine aminotransferase. Q8TD30. Recombinant GPT2, coupled pyruvate oxidase/HRP Amplex Red fluorescence. Potency, µM (top dose mostly 57.7 µM), inactives show at the highest dose activity change, negative = inhibition, hits mostly inhibitors. 0.25% of 100,000 active. AID 1671188; also: % is scaled to controls: 0 for no effect and ±100 for the full control effect; nearly all actives have a fitted effect of over 60% in size
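Fluorescence read-out: pyruvate from GPT2 turnover coupled to pyruvate oxidase, HRP and Amplex Red (0.2mM ThPP, 0.2U/mL PO and HRP, 50uM Amplex final). Substrates 250uM a-KG, 2mM L-alanine; enzyme 10ng/uL; 30 min RT.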
FLuc SDR no ATP = firefly luciferase binding stabilization, ATP absent; shares compounds with FLuc inh-1; Purified FLuc-C-HiBiT, Nano-Glo HiBiT luminescence, no ATP; Potency, µM (series often up to 32.7 µM), without a hit: top-dose activation (signal gain), usual class: activators; 7.8% of 1,300 active; AID 1963318; also: nearly all actives have a fitted effect of over 55% in size
FLuc SDR ATP = stabilizes firefly luciferase with ATP present | purified FLuc-C-HiBiT + ATP, HiBiT complementation luminescence | Potency, µM (highest dose often 32.7 µM), for inactives: top-dose activation (gain of signal), actives largely listed as activators | AID 1963319 | shares compounds with FLuc inh-1 | 8.7% of 1,300 active;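 also: signal reports ligand binding via conformational change of the enzyme rather than luciferase catalysis; % of control where 0% means no effect; nearly all actives have a fitted effect of over 55% in size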
FLuc inh-2 = inhibitors of firefly luciferase enzymatic activity. shares compounds with FLuc inh-1. purified FLuc-C-HiBiT enzyme, luciferin luminescence. Potency, µM (highest dose often 32.7 µM), without a hit: at the top dose activity change, negative = inhibition, actives largely listed as inhibitors. 42% of 1,300 active. AID 1963320; also: % is scaled to controls: 0 for no effect and ±100 for the full control effect; nearly all actives have a fitted effect of over 70% in size
Active calls of the source: *; i = inactive; ? = inconclusive; · = not tested or not shown; [ ] = remark or other dose. Unless noted, calls follow the shape of the dose curve; as a rule, active = well fitted curve in the direction sought with a large enough effect; inconclusive = small, poorly fitted or top-dose-only effect, or another doubt; inactive = no such curve, though single readings can be large; an effect the other way counts as inactive or inconclusive. Potency is read from the fitted curve at half-maximal effect.

SMILES	NPR1 antag	NIH3T3 tox	HEK293 tox	FLuc inh-1	GPT2 inhibitor	FLuc SDR no ATP	FLuc SDR ATP	FLuc inh-2
COc1ccc([C@H]2C[C@@H](O)[C@@H](O)[C@@H]2NCc2cccc(C(F)(F)F)c2)cc1	-5%[70.6 µM]	?	?	i	-5%[88.5 µM]	·	·	·
Clc1cccc(-c2nc3ccccc3s2)c1	·	·	·	·	·	19%	16%	8.8µM*
O=C(NCc1ccccn1)c1ccc2nnc(-c3cccc(C(F)(F)F)c3)n2c1	·	?	?	·	i	·	·	·
CNC(=O)c1cc(-c2ccccc2O)cc2c1OCCN2Cc1cccnc1	-20%[70.6 µM]	?	-22%[172 µM]	i	-1%[88.5 µM]	·	·	·
COc1cccc(CN2CCNc3cc(Nc4ccccc4)ncc3C2)c1	-18%[70.6 µM]	40µM*	40µM*	5.6µM*	-2%[88.5 µM]	21%[49.3 µM]	15%[49.3 µM]	?
CCSc1ccc(C(=O)Nc2ccc(-c3nc4ccc(C)cc4s3)cc2)cc1	·	·	·	·	·	14%	8%	-5%
COc1ccccc1NC(=O)CN1C(=O)CC(c2ccc(C)c(C)c2)=Nc2ccccc21	·	·	·	·	·	19%	15%	?
O=C(NCc1ccc2c(c1)OCO2)C1CCN(C(=O)c2ncn3c2COC(c2ccccc2)C3)CC1 (stereo not given)	-24%	i	14%	7.9µM*	4%	16%	?	7µM*
CCc1nn2c(-c3ccco3)ccnc2c1-c1ccc(F)cc1	·	·	·	·	·	15%	10%	?
COc1ccc(NC(=O)N2CCc3c(C(=O)NCCCN4CCCC4=O)cccc32)cc1	11µM*	-29%	?	0.5µM*	0%	?	0.35µM*	0.25µM*
COC1CCN(C(=O)Cc2c[nH]c3ncc(-c4ccccc4)cc23)CC1	-3%[70.6 µM]	?	-1%[172 µM]	?	i	·	·	·
COc1ncccc1-c1cnc2n[nH]c(-c3ccccc3C)c2n1	-10%[70.6 µM]	?	?	i	i	·	·	·
O=C(NC1CCC1)c1ccc2nccn2c1	0%[70.6 µM]	-2%[174 µM]	i	i	i	·	·	·
O=C(Nc1ccccc1-c1nc2ccccc2s1)c1ccc(F)cc1	·	·	·	·	·	8%	7%	-7%
COc1ccc(-c2cc(N3CCCC(NC(=O)c4c[nH]c5ccccc45)C3)n[nH]2)cc1 (stereo not given)	-20%	?	?	10µM*	-23%	17%	10%	?
CC(C)CNC(=O)c1ccc2c(c1)C1(CCCN(CC3CC3)C1)CN2C (stereo not given)	2%[70.6 µM]	-4%[138 µM]	?	i	-12%[88.5 µM]	·	·	·
COCCCNC(=O)c1ccc2nc(-c3cccnc3)oc2c1	·	?	?	·	-2%[88.5 µM]	·	·	·
CC(C)Cn1c(=O)c(C(=O)N(C)C)nc2cccnc21	·	-22%[138 µM]	-4%[172 µM]	·	-13%[88.5 µM]	·	·	·
COCCN1C(=O)[C@H]2CN(Cc3cc(Cl)ccc3F)C[C@H]2C1=O	-2%	4%	?	i	?	·	·	·
COc1ccc(NC(=O)N2CCc3c(C(=O)NCc4ccncc4)cccc32)cc1	11µM*	?	?	1.3µM*	i	12µM*	0.88µM*	0.62µM*
CC1(COc2cccnc2)COc2ccc(C(=O)NCC3CCOCC3)cc2N1 (stereo not given)	-2%[70.6 µM]	-29%[138 µM]	?	i	?	·	·	·
COc1cccc(C(=O)N2CCC(C(=O)N3CCCC3c3nc4ccncc4[nH]3)CC2)c1 (stereo not given)	·	5%	-2%	·	i	·	·	·
COc1ccc(-c2nc3ccccc3o2)cc1NC(=O)c1cccnc1	·	·	·	·	·	18%	11%	?
Cc1c(-c2ccccc2F)[nH]c2ccc(CNC(=O)C3CCCN(C(N)=O)C3)cc12 (stereo not given)	-5%	?	?	3.5µM*	-13%	31%	?	5.6µM*
COCCNc1cc(-c2ccc3ccccc3n2)c2cc[nH]c2n1	-19%	?	?	10µM*	i	13%	17%	?
SMILES	NPR1 antag	NIH3T3 tox	HEK293 tox	FLuc inh-1	GPT2 inhibitor	FLuc SDR no ATP	FLuc SDR ATP	FLuc inh-2
CC(C)CCN1CCC2(CC1)C(=NC1CCCC1)NC(=O)N2c1cc(F)cc(F)c1	·	-11%	4%	·	-2%	·	·	·
O=C(c1ccncc1)N1CCC(Oc2ccc(-c3noc(-c4ccccc4)n3)cc2)C1 (stereo not given)	14µM*	?	?	14µM*	i	16%	14%	?
O=C(CN1CCOc2c(O)cc(-c3csc4ccccc34)cc2C1)N1CCOCC1	-3%	?	?	i	i	·	·	·
CC(=O)NC1(C)CCN(Cc2ccc(-c3ccc([S+](C)(=O)[O-])cc3)cc2)C1 (stereo not given)	0%[70.6 µM]	-12%[138 µM]	?	i	-17%[88.5 µM]	·	·	·
Cc1n[nH]c(C)c1-c1ccc(CN(C)C)cc1O	2%	i	-3%	i	3%	·	·	·
O=C(CSc1nnc2[nH]c(=O)cc(-c3ccccc3)n12)Nc1ccc(OC(F)(F)F)cc1	·	·	·	·	·	20%	15%	7µM*
CCCNC(=O)Cn1c(C)ccc(NC(=O)Nc2ccc(OC)cc2)c1=O	-17%	?	-27%	4µM*	i	?	?	6.2µM*
Cc1ccc(C2Cn3nnc(C(=O)N4CCC(C(=O)NCc5ccccn5)CC4)c3CO2)cc1 (stereo not given)	-4%	i	-4%	11µM*	i	11%	?	?
O=C([C@@H]1C[C@@H](O)[C@H](O)[C@@H]2NC(=S)N(c3ccc4c(c3)OCO4)[C@@H]21)N1CCOCC1	-12%[70.6 µM]	i	i	5µM*	4%[88.5 µM]	12%[49.3 µM]	?	?
CNC(=O)c1cc(C)nc2onc(C3CCN(C(=O)c4ccccc4)C3)c12 (stereo not given)	·	-15%	-3%	·	·	·	·	·
O=C(Nc1nn(-c2cccc(F)c2)c2cccc(N3CCOC3=O)c12)C1CCC1	-8%	-23%	-10%	i	?	·	·	·
Cc1ccc(-c2ncc(NC(=O)c3ccc(Cl)s3)cn2)cc1	-6%	-8%	-23%	i	i	·	·	·
CN1CCN(c2cc(=O)c3ccnc(-c4ccc(Cl)cc4)c3o2)CC1	-13%[70.6 µM]	?	-6%[172 µM]	i	-13%[88.5 µM]	·	·	·
COC1CCOC2(CCN(C(=O)CCCc3ccccc3)CC2)C1 (stereo not given)	-10%	-5%	-19%	6.3µM*	i	18%	?	?
N#Cc1ccc(C(=O)N2CCC3(CC2)CN(c2ccncn2)CC3CO)cc1 (stereo not given)	5%	-18%	9%	i	-3%	·	·	·
CN1CCC(NC(=O)c2cccc3c2CCN3C(=O)C2CC2)CC1	4%	-10%	2%	i	2%	·	·	·
Cc1csc(NC(=O)c2nc3c(o2)CCN(Cc2cccc(F)c2)CC3)n1	-25%[70.6 µM]	?	50µM*	2.8µM*	0%[88.5 µM]	31%[49.3 µM]	?	14µM*
COc1cc(NC(=O)Cn2ccn3nc(-c4ccccc4)c(CO)c3c2=O)cc(OC)c1	0%	i	-16%	i	1%	·	·	·
